Results on 1 sequence are retold here after paper PMC7862700, “An all-to-all approach to the identification of sequence-specific readers for epigenetic DNA modifications on cytosine”.

Experiment in all cases: DAPPL (digital affinity profiling via proximity ligation, sequencing); 10 mM Tris-HCl pH 7.5, 50 mM NaCl, 1 mM DTT, 4% glycerol, room temperature, 30 min; GST-TFs on glutathione beads, 16-mer random dsDNA library, 0.1% formaldehyde crosslink after washing; high values mean tight binding
One assay has as its target T1, FLI1 (Homo sapiens, UniProt Q01543 1-452).
T1 sequence: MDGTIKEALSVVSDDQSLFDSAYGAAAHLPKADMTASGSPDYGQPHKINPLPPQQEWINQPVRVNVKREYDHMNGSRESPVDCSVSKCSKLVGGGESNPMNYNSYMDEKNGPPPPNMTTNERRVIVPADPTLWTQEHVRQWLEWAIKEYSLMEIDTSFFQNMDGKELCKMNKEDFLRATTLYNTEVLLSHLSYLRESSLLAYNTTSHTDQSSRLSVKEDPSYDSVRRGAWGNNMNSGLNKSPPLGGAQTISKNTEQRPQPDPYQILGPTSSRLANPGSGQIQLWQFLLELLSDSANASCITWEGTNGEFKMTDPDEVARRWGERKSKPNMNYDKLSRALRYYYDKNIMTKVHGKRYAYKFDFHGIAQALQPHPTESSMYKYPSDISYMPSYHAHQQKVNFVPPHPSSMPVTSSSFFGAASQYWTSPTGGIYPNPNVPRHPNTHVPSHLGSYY
The settings on record: protein: recombinant; tags: N-terminal GST; dsDNA, one strand shown. Summed up: (§1)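 The binding signal reported is, for every hexamer, its read frequency for a factor over its read frequency for the tag-only sample. Reads came from pools of yeast-expressed, GST-fused human transcription factors on glutathione beads, barcoded with DNA and mixed with that sample, which were incubated with 200 nmole of a random double-stranded 16-mer DNA library in Tris/NaCl/DTT/glycerol buffer at room temperature for 30 min. After washing, the pools were crosslinked with 0.1% formaldehyde, proximity-ligated with BsaI/T4 ligase for 1 h at 37 °C, PCR-amplified and sequenced on an Illumina NextSeq500.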

The next assay addresses T2, ELK1 (Homo sapiens, UniProt P19419 1-428).
T2 sequence: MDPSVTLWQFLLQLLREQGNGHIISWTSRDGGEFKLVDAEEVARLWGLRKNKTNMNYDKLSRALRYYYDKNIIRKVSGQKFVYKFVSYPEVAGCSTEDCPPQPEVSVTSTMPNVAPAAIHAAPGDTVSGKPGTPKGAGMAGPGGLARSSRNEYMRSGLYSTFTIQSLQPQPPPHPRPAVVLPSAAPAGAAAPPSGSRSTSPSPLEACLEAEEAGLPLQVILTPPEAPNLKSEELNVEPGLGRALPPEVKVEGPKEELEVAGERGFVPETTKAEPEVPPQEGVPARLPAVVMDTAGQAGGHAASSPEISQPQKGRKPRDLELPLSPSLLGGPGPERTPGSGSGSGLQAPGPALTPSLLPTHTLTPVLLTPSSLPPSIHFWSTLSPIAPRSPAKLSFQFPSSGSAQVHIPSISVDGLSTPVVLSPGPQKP
The settings on record: protein: recombinant; tags: N-terminal GST; dsDNA, one strand shown. Summed up:
as §1

For the next assay, the target named is T3, GABPA (Homo sapiens, UniProt Q06546 1-454).
T3 sequence: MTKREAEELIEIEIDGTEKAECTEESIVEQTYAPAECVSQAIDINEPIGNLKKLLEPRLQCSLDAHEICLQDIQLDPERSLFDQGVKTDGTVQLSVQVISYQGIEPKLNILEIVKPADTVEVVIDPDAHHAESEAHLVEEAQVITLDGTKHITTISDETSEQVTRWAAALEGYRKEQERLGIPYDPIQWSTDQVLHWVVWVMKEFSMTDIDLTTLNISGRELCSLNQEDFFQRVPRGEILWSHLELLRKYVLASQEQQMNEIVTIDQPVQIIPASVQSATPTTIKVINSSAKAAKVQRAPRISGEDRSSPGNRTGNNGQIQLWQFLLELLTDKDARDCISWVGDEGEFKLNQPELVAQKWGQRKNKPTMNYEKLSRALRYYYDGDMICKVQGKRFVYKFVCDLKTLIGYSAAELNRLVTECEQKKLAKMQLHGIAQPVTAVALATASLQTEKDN
Conditions: protein: recombinant; tags: N-terminal GST; dsDNA, one strand shown. Summed up: as §1

The target of a further assay is T4, ERG (Homo sapiens, UniProt P11308 1-479).
T4 sequence: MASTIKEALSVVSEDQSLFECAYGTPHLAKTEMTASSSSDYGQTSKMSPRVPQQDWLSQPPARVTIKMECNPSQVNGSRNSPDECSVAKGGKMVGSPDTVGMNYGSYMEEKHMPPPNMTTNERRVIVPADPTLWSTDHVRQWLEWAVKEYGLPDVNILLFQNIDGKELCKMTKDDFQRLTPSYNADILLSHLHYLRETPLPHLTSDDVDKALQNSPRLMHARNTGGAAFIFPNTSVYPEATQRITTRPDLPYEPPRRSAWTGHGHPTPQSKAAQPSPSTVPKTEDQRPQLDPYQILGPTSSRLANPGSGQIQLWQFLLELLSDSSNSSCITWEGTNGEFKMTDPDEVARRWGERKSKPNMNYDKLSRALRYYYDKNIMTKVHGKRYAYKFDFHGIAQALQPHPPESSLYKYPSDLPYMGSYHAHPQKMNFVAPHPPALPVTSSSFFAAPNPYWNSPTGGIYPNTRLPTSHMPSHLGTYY
The settings on record: protein: recombinant; tags: N-terminal GST; dsDNA, one strand shown. Summed up:
as §1

The target of another assay is ELF1 (Homo sapiens, UniProt P32519 1-619). The settings on record: protein: recombinant; tags: N-terminal GST; dsDNA, one strand shown. Summed up:
as §1

For another assay, the target named is T5, EHF (Homo sapiens, UniProt Q9NZC4 1-300).
T5 sequence: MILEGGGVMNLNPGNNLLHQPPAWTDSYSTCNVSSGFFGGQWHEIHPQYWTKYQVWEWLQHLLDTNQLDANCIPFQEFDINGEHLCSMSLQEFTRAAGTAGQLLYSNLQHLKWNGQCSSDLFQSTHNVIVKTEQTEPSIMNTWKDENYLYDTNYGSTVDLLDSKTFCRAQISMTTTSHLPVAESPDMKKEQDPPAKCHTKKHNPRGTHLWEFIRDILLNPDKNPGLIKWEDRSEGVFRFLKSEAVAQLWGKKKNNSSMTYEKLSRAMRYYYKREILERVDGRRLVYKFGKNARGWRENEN
The settings on record: protein: recombinant; tags: N-terminal GST; dsDNA, one strand shown. Summed up: as §1

For a further assay, the target named is SPI1 (Homo sapiens, UniProt P17947 1-270). The settings on record: protein: recombinant; tags: N-terminal GST; dsDNA, one strand shown. Summed up:
as §1

In a further assay the target is SPIB (Homo sapiens, UniProt Q01892 1-262). Conditions: protein: recombinant; tags: N-terminal GST; dsDNA, one strand shown. Summed up: as §1
SPIB, sequence (Q01892 whole entry): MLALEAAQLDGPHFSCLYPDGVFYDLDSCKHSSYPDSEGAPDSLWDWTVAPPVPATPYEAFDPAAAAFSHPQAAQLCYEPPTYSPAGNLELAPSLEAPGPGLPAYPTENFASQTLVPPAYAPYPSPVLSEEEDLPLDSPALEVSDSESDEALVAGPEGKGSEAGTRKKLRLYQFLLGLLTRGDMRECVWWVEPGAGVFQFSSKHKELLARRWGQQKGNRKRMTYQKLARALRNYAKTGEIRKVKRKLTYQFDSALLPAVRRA
A further assay has as its target T6, ELK3 (Homo sapiens, UniProt P41970 1-407).
T6 sequence: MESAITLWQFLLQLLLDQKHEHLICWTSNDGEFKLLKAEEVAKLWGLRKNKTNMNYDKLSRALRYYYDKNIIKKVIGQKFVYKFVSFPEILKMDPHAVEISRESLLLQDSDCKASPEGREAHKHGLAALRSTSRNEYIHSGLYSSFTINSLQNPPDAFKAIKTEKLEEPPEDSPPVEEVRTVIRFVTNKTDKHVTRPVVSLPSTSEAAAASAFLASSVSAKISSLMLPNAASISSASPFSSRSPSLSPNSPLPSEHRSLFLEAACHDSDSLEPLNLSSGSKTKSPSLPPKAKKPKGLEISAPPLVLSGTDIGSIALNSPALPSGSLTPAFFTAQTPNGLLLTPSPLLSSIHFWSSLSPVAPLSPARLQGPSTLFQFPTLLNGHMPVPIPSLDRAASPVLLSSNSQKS
The settings on record: protein: recombinant; tags: N-terminal GST; dsDNA, one strand shown. Summed up:
as §1

Another assay addresses T7, FEV (Homo sapiens, UniProt Q99581 1-238).
T7 sequence: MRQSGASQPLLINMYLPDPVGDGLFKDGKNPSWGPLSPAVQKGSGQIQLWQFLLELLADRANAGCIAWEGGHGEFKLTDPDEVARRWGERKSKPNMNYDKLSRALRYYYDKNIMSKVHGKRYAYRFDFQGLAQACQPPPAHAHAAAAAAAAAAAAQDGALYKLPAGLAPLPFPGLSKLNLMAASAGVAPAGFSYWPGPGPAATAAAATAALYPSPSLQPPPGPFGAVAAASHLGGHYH
The settings on record: protein: recombinant; tags: N-terminal GST; dsDNA, one strand shown. Summed up:
as §1

A further assay deals with ETV5 (Homo sapiens, UniProt P41161 1-510). The settings on record: protein: recombinant; tags: N-terminal GST; dsDNA, one strand shown. Summed up:
as §1

A further assay has as its target HSF1 (Homo sapiens, UniProt Q00613 1-529). The settings on record: protein: recombinant; tags: N-terminal GST; chain copies: 3; dsDNA, one strand shown. Summed up:
as §1

For another assay, the target named is T8, SPIC (Homo sapiens, UniProt Q8N5J4 1-248).
T8 sequence: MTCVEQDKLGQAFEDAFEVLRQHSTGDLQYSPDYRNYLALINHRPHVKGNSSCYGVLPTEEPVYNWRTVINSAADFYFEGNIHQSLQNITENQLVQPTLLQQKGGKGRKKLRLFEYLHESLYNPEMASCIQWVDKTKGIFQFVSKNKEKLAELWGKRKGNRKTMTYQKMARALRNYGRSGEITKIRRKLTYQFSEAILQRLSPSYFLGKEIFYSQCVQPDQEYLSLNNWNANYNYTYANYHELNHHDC
Conditions: protein: recombinant; tags: N-terminal GST; dsDNA, one strand shown. Summed up: as §1

The next assay deals with ELF4 (Homo sapiens, UniProt Q99607 1-663). Conditions: protein: recombinant; tags: N-terminal GST; dsDNA, one strand shown. Summed up: as §1
ELF4, sequence (Q99607 whole entry): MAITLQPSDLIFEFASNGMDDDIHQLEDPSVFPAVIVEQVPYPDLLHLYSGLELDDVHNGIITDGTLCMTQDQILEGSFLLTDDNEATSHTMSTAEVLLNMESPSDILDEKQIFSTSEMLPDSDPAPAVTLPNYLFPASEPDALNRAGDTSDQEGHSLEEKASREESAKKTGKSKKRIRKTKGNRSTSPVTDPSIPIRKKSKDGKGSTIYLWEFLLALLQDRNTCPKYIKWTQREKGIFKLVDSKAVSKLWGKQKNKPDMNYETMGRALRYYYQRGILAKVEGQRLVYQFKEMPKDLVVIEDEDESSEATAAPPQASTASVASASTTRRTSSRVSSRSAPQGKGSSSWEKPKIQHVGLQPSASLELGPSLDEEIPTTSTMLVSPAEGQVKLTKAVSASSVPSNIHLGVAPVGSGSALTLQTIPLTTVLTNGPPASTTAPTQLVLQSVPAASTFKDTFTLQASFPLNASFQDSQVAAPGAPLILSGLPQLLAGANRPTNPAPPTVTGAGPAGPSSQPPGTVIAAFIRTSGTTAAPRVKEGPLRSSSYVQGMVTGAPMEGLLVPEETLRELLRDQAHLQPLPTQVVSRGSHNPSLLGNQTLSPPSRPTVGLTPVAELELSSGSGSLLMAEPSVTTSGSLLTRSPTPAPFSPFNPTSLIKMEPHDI
The target of another assay is T9, ELK4 (Homo sapiens, UniProt P28324-2 1-405).
T9 sequence: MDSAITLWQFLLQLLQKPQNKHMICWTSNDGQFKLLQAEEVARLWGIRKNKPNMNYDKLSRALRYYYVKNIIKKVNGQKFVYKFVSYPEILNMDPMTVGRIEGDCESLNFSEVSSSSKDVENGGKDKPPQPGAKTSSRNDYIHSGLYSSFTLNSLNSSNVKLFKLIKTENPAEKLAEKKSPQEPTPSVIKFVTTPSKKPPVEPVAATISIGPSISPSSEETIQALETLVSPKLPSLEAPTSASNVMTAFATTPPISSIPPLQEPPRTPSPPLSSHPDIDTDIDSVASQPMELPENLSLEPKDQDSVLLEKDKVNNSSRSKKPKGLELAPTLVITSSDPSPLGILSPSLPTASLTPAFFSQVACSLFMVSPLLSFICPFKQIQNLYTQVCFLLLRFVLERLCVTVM
The settings on record: protein: recombinant; tags: N-terminal GST; dsDNA, one strand shown. Summed up: as §1

A further assay addresses T10, ETV2 (Homo sapiens, UniProt O00321 1-342).
T10 sequence: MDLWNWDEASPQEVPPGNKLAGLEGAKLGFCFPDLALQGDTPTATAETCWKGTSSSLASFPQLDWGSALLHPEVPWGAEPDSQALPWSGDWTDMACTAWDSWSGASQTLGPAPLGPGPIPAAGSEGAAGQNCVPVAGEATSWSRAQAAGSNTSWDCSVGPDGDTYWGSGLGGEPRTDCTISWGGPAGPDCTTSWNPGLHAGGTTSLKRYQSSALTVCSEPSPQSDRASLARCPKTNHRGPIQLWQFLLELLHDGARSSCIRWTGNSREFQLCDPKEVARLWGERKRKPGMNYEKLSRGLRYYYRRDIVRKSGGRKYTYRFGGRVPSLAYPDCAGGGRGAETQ
The settings on record: protein: recombinant; tags: N-terminal GST; dsDNA, one strand shown. Summed up: as §1

The target of a further assay is CRX (Homo sapiens, UniProt O43186 1-299). The settings on record: protein: recombinant; tags: N-terminal GST; dsDNA, one strand shown. Summed up:
as §1

For the next assay, the target named is ETV1 (Homo sapiens, UniProt P50549 1-477). Conditions: protein: recombinant; tags: N-terminal GST; dsDNA, one strand shown. Summed up:
as §1

ETV1, sequence (P50549 whole entry): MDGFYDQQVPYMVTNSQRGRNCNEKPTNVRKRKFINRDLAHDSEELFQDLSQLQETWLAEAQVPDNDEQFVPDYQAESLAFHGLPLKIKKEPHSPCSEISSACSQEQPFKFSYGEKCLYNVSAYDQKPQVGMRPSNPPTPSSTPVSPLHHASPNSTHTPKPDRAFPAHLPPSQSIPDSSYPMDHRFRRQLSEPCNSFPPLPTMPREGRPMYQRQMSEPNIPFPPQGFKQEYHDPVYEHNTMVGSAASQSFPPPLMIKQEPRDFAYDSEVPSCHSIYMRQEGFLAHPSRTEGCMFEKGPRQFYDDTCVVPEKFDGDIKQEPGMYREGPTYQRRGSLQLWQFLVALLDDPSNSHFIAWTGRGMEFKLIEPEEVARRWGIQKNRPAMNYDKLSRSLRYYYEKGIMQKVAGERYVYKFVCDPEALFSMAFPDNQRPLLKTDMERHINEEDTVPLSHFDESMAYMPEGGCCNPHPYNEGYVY
CRX, sequence (O43186 whole entry): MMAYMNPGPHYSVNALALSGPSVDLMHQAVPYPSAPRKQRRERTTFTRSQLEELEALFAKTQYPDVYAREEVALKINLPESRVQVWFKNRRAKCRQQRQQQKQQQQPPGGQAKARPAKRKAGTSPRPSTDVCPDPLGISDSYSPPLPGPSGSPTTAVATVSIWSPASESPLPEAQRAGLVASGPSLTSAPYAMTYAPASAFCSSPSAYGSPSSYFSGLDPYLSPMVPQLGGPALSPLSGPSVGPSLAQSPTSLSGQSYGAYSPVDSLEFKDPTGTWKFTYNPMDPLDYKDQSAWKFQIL
ETV5, sequence (P41161 whole entry): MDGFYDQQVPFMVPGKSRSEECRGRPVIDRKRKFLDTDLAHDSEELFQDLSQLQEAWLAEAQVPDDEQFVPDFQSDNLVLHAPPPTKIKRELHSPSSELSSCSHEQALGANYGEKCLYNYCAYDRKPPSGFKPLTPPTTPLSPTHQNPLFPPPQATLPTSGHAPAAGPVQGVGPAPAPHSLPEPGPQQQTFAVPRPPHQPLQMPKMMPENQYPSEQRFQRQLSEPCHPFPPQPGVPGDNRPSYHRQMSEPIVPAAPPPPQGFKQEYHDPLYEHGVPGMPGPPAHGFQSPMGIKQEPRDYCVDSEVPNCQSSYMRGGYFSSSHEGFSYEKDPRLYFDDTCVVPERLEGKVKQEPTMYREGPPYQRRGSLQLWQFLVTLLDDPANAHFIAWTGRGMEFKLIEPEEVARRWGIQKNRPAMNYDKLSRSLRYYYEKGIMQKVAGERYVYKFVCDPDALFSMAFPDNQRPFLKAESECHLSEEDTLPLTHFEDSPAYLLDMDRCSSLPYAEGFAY
HSF1, sequence (Q00613 whole entry): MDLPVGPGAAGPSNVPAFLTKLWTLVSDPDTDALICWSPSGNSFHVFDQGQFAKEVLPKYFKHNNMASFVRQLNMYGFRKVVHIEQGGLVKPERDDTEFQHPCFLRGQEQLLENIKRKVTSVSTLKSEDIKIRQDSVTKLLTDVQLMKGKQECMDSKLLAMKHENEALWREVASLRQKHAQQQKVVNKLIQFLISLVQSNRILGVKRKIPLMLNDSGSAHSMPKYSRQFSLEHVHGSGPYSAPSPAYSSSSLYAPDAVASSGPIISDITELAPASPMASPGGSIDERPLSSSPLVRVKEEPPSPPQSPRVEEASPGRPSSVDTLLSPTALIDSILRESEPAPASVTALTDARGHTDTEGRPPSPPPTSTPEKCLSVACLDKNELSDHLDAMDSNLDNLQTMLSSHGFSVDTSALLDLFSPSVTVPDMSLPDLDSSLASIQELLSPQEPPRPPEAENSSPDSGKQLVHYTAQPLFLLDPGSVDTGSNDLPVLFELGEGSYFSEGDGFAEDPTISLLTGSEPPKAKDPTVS
ELF1, sequence (P32519 whole entry): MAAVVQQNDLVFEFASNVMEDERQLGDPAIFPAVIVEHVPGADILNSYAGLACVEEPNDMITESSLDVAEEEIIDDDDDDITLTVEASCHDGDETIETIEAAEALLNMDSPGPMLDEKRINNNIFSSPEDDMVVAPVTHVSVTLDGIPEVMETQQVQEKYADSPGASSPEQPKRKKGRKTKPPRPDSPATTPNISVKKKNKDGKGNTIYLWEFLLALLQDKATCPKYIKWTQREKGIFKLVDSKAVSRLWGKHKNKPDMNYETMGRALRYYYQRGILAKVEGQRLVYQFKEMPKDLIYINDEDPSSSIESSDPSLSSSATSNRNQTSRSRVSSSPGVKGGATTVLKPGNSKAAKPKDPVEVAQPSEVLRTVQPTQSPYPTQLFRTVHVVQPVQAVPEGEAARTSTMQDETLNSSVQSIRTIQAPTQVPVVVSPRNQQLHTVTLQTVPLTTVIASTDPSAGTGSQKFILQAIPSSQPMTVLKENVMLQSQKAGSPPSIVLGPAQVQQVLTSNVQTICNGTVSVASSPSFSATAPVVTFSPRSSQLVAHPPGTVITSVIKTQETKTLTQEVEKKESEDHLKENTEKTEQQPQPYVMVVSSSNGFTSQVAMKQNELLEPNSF

For TTTCGC, the binding signal in the assay with FLI1 was 1.11 fold enrichment (6-mer frequency, TF over GST control); in the assay with ELK1 it was 1.12 fold enrichment (6-mer frequency, TF over GST control); with GABPA it was 1.06 fold enrichment (6-mer frequency, TF over GST control); in the assay with ERG, 1.02 fold enrichment (6-mer frequency, TF over GST control); with ELF1, 1.13 fold enrichment (6-mer frequency, TF over GST control); with EHF, 1.2 fold enrichment (6-mer frequency, TF over GST control). The binding signal in the assay with SPI1 was 1.13 fold enrichment (6-mer frequency, TF over GST control); with SPIB, 1.2 fold enrichment (6-mer frequency, TF over GST control); with ELK3, 1.14 fold enrichment (6-mer frequency, TF over GST control); with FEV it was 1.16 fold enrichment (6-mer frequency, TF over GST control); with ETV5, 1.08 fold enrichment (6-mer frequency, TF over GST control); with HSF1, 1.32 fold enrichment (6-mer frequency, TF over GST control). Besides, the binding signal in the assay with SPIC was 1.2 fold enrichment (6-mer frequency, TF over GST control); in the assay with ELF4, 1.08 fold enrichment (6-mer frequency, TF over GST control); in the assay with ELK4, 1.24 fold enrichment (6-mer frequency, TF over GST control); in the assay with ETV2, 1.39 fold enrichment (6-mer frequency, TF over GST control); with CRX it was 1.19 fold enrichment (6-mer frequency, TF over GST control); in the assay with ETV1, 1.09 fold enrichment (6-mer frequency, TF over GST control).
